Results on one molecule are retold here after ChEMBL document CHEMBL1961873, “Compounds: GSK PKIS; Assays: Nanosyn kinase panel” (2012).

Molecules are shown by their SMILES. “And” between values parts separate entries of the source, which are not always exact repeats. Equal values may be shown once.

Assay [1] addresses Sphingosine kinase 1 (Homo sapiens) (UniProt Q9NYA1). The settings on record: at 1 µM.
The target in assay [2] is T1, Sphingosine kinase 2 (Homo sapiens) (UniProt Q9NRA0).
T1 sequence (whole entry): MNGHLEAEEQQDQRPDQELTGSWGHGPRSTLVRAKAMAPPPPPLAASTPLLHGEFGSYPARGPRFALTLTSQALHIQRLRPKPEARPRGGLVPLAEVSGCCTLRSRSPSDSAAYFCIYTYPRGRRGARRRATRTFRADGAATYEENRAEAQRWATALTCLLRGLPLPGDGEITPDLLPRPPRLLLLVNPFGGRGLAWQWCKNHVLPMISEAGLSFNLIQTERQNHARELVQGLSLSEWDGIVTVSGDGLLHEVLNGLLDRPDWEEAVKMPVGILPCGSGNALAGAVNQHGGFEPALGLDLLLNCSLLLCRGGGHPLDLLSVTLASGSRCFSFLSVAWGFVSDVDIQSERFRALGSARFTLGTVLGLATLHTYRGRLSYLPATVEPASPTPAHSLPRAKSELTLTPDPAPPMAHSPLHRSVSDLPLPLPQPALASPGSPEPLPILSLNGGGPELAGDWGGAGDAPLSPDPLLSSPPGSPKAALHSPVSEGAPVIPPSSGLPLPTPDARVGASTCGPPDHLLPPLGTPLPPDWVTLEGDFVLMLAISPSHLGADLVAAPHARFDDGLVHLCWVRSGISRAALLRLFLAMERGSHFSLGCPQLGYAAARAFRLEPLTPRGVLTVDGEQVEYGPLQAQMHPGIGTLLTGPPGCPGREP
Conditions: at 0.1 µM.

For assay [3], the target named is T1, Sphingosine kinase 2 (Homo sapiens). Conditions: at 1 µM.
Assay [4] addresses Casein kinase II subunit alpha (Homo sapiens) (UniProt P68400). Conditions: at 0.1 µM.
Assay [5] shares this target. Conditions: at 1 µM.
The target in assay [6] is T2, Inhibitor of nuclear factor kappa-B kinase subunit alpha (Homo sapiens) (UniProt O15111).
T2 sequence (whole entry): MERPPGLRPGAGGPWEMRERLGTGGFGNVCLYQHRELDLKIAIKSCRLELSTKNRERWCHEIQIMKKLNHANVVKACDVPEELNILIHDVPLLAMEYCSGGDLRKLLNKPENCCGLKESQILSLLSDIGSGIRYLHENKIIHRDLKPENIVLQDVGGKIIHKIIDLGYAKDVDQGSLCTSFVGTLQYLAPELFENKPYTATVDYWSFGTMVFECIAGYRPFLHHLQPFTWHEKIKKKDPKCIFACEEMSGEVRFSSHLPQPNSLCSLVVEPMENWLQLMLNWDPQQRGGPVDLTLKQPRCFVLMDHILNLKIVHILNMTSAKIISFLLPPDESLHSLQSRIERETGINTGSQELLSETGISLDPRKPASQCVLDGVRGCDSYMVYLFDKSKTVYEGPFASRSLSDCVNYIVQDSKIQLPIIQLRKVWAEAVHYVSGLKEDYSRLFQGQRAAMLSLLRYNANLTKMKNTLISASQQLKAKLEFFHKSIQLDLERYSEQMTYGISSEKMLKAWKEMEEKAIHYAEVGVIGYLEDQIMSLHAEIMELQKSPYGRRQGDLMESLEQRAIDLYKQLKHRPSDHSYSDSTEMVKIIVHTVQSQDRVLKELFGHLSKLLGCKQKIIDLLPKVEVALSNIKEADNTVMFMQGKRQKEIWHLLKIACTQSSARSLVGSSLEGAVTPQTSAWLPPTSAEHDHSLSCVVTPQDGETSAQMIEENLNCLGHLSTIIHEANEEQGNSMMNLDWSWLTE
Conditions: at 0.1 µM.

The target of assay [7] is T2, Inhibitor of nuclear factor kappa-B kinase subunit alpha (Homo sapiens). Conditions: at 1 µM.
The target in assay [8] is T3, Inhibitor of nuclear factor kappa-B kinase subunit beta (Homo sapiens) (UniProt O14920).
T3 sequence (whole entry): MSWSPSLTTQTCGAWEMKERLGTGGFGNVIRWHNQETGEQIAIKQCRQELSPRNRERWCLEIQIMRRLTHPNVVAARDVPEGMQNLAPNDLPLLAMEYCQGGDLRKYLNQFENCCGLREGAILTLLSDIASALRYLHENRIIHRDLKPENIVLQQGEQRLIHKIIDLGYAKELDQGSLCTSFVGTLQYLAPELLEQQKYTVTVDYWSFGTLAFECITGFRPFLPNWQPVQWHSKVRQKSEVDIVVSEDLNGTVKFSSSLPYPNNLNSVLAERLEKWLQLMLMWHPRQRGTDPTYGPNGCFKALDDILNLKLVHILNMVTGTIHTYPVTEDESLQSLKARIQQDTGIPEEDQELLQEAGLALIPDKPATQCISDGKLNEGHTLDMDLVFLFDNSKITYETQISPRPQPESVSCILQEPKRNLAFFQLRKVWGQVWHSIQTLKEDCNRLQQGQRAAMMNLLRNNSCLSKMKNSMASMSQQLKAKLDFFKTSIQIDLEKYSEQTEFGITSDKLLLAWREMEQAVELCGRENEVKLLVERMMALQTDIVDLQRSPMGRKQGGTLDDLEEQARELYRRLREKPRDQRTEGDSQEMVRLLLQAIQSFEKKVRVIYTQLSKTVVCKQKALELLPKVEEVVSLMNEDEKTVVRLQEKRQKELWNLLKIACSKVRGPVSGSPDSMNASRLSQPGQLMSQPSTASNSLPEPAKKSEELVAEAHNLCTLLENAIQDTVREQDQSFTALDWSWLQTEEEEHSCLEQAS
Conditions: at 0.1 µM.

Assay [9] has as its target T3, Inhibitor of nuclear factor kappa-B kinase subunit beta (Homo sapiens). Conditions: at 1 µM.
In assay [10] the target is T4, Inhibitor of nuclear factor kappa-B kinase subunit epsilon (Homo sapiens) (UniProt Q14164).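 Also: mean inhibition of IKKε reported, from the GSK PKIS dataset.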
T4 sequence (whole entry): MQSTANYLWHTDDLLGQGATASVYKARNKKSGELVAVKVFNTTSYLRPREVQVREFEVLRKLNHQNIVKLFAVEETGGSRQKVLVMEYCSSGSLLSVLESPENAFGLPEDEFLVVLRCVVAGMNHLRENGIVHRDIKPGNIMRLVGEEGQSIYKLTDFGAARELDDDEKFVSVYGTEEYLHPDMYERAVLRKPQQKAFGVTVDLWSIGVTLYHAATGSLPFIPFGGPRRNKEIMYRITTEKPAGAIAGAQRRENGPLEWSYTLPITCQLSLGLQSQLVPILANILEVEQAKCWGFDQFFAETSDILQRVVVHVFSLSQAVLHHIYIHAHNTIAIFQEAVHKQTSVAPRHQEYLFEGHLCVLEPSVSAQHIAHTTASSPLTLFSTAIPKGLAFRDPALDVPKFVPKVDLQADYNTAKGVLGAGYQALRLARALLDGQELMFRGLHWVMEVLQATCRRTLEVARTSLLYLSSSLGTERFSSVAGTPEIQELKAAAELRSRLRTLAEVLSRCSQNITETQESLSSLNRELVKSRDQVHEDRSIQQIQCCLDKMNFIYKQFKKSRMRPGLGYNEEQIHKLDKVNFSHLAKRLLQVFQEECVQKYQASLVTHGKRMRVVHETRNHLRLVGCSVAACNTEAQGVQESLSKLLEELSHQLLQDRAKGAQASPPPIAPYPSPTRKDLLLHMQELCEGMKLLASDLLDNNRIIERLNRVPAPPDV
The settings on record: at 0.1 µM.

Casein kinase II subunit alpha (Homo sapiens), sequence (P68400 whole entry, looked up): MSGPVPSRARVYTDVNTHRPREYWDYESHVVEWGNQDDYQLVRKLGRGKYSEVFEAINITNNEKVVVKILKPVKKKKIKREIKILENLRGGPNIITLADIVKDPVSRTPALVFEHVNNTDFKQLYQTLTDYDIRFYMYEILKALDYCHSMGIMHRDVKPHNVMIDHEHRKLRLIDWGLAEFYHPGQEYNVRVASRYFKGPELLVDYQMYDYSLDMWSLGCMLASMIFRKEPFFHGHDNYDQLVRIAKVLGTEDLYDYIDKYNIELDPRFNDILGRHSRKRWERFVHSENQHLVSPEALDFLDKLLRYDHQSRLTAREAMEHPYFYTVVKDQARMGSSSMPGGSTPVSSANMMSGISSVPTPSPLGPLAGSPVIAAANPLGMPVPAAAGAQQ
Sphingosine kinase 1 (Homo sapiens), sequence (Q9NYA1 whole entry): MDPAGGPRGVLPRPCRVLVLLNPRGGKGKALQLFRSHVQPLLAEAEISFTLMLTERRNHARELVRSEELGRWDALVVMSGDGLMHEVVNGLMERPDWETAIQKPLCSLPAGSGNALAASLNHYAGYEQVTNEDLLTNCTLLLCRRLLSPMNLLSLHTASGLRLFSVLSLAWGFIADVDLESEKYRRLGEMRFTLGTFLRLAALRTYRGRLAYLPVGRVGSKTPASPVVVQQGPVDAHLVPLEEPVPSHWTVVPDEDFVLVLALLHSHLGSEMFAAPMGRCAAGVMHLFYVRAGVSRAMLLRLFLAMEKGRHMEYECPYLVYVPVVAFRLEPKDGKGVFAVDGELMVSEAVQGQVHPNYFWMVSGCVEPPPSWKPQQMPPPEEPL

Turning to `Nc1ncnc2occ(-c3ccc(NC(=O)Nc4cc(C(F)(F)F)ccc4F)cc3)c12`, the inhibition is -0.65% and 1.59% in [1]; -1.33% and 0% in assay [2]; 11.6% and 0% in [3]; 2.39% and -3.9% in assay [4]; 6.35% and 0.16% in assay [5]; 5.79% and 7.04% in assay [6]. Also, the inhibition in assay [7] is 6.73% and 11.3%; in assay [8] it was 1.45% and -2.16%; in assay [9] it was 2.13% and 1.62%; in [10] it was 1.57% and 0.44%.

One may read the inhibition as the drop in the measured response relative to a control, in per cent.
